TbREL1 inh – TbREL1 RNA ligase inhibitors, primary screen, biochemical, FRET fluorescence; inhibition, % at 9.66 µM; TbREL1 RNA ligation; 0.49% of 89,000 active; AID 1117264, 2014; RNA-editing ligase 1, mitochondrial (Trypanosoma brucei brucei), P86926;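 active means inhibition above the mean inhibition across all screened compounds plus 3 SD, cut at about 11% in these data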;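 further: 0% = plate median of test wells and 100% = NSC42067 control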
TbREL1 confirm – TbREL1 RNA ligase inhibitors, confirmation, biochemical, FRET fluorescence, triplicate. shares compounds with TbREL1 inh. TbREL1 RNA ligation. inhibition, % at 9.66 µM. 37% of 390 active. AID 1117282, 2014;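 active means mean inhibition across replicates above a set limit taken from the earlier primary screen, cut at about 11% in these data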;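 further: 0% = REL1 with substrate and DMSO and 100% = REL1 plus control inhibitor NSC42067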
Active calls of the source: *. The entries come from a sample that favours hits as a whole.

`N#CCCn1cc(C(=O)Nc2ccc(F)cc2)c(-c2ccc([N+](=O)[O-])cc2)n1` gave TbREL1 inh 11* and TbREL1 confirm 4.
For CN=C1CN=C(c2ccc[nH]2)c2cc(Cl)ccc2N1 the results were TbREL1 inh 6.
For Cc1cc(/C=C2/C(=O)NC(=O)N(c3ccccc3)C2=O)c(C)n1-c1ccc(F)cc1 the results were TbREL1 inh 3.
`COc1ccc(/C=N/N=C(/N)N[N+](=O)[O-])c(OC)c1` gave TbREL1 inh 1.
Screening Cc1cccc(C)c1NC(=O)c1cccn(Cc2ccc3c(c2)OC(F)(F)O3)c1=O returned TbREL1 inh 1.
Screening COC(=O)C1=C(c2ccc(F)cc2OCc2ccccc2)C[C@@H]2CC[C@H]1N2C(=O)NCc1ccc2c(c1)OCO2 returned TbREL1 inh 1.
`O=C1NC(=O)C(=Cc2ccc(-c3ccc(F)cc3O)o2)C(=O)N1` gave TbREL1 inh 16* and TbREL1 confirm 15*.
Cc1ccc(-n2c(C)cc(/C=C3/C(=O)NC(=O)N(Cc4ccco4)C3=O)c2C)cc1 was read as TbREL1 inh -1.
For CCOC(=O)[C@]12Cc3ccccc3[C@H]1N(CCC(=O)OC)C(=O)c1cc(OC)ccc12 the results were TbREL1 inh 3.
COc1ccc(-n2nnnc2C(c2ccccc2OC(F)(F)F)N2CCC(n3c(=O)[nH]c4ccccc43)CC2)cc1 (stereo not given) was read as TbREL1 inh 0.
For COC(=O)c1c(N)n(Cc2ccc(OC)cc2)c2nc3ccccc3nc12 the results were TbREL1 inh 0.
For [O-]c1ccccc1-[n+]1c(-c2ccccc2)cc(-c2ccccc2)cc1-c1ccccc1 the results were TbREL1 inh 8.
For Cc1nc2c(=O)n(C)c(=O)nc-2n(C)n1 the results were TbREL1 inh 64* and TbREL1 confirm 89*.
CCC(C)OC(=O)c1c(N)n(Cc2cccs2)c2nc3ccccc3nc12 (stereo not given) was read as TbREL1 inh 7.
Cc1c(P(=S)(c2ccccc2)c2ccccc2)c2ccccc2n1C was read as TbREL1 inh 4.
